Test [1] in a line: qHTS assay to identify small molecule agonists of the peroxisome proliferator-activated receptor delta (PPARd) signaling pathway - cell viability counter screen (AID 743211). Further: on the % scale 0 is the no-effect control and ±100 the full control effect; nearly all actives have a fitted effect of over 55% in size. The method, boiled down: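 Following 5 h plating at 37 C and 5% CO2, PPARd UAS-bla HEK293H cells took up test compounds for 17 h. Viability was quantified by luminescence 30 min after CellTiter-Glo addition at room temperature.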
On the technique in general: In qHTS, concentration-response curves come from the screen itself.

Test [2] deals with Peroxisome proliferator-activated receptor delta (Homo sapiens) (UniProt Q03181). The experiment in a line: qHTS assay to identify small molecule agonists of the peroxisome proliferator-activated receptor delta (PPARd) signaling pathway (AID 743212; calls by dose curve; further: on the % scale 0 is the no-effect control and ±100 the full control effect). The method, boiled down:
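Steps: seed PPARd-bla HEK293H cells; incubate 5 h, 37 C, 5% CO2; add compounds in DMSO; incubate, 37 C; add LiveBLAzer B/G FRET substrate; hold 2 h at room temperature; measure fluorescence.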

Test [3] in a line: qHTS assay to identify small molecule antagonists of the peroxisome proliferator-activated receptor delta (PPARd) signaling pathway - cell viability counter screen (AID 743213). Further: nearly all actives have a fitted effect of over 50% in size. Further: potency means the concentration at half of the fitted maximal effect. The method, boiled down:
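Luminescence from CellTiter-Glo, added after the bla read and incubated 30 min at room temperature, gives viability of HEK293H PPARd-bla cells exposed to compounds for 17 h at 37 C with 300 nM L165041.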

In test [4] the target is Peroxisome proliferator-activated receptor delta (Homo sapiens) (UniProt Q03181). The experiment in a line: qHTS assay to identify small molecule antagonists of the peroxisome proliferator-activated receptor delta (PPARd) signaling pathway (AID 743215; active means well fitted inhibition curve with a large enough effect in the signal ratio in the repeat runs, not every such curve was filed as active; the % refers to the signal ratio;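 further: cells stimulated with agonist L165041 at 300 nM final during compound exposure; series mostly up to about 62 µM; on the % scale 0 is the no-effect control and ±100 the full control effect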). Summed up: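 Cells: HEK293H with a UAS-driven beta-lactamase reporter responsive to PPARd. Compounds were co-added with L165041 (300 nM, final) and incubated 17 h at 37 C before a 2 h room-temperature FRET substrate step and fluorescence reading.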

Test [5] can be described thus: qHTS assay to identify small molecule agonists of the farnesoid-X-receptor (FXR) signaling pathway - cell viability counter screen (AID 743218). Further: on the % scale 0 is the no-effect control and ±100 the full control effect; nearly all actives have a fitted effect of over 45% in size. Summed up:
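Cells were seeded, left 5 h at 37 C and 5% CO2, then dosed with compound in DMSO for 16 h. After the beta-lactamase FRET read, CellTiter-Glo was added and luminescence measured 30 min later.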

Test [6] can be described thus: qHTS assay to identify small molecule antagonists of the farnesoid-X-receptor (FXR) signaling pathway - cell viability counter screen (AID 743221; active means well fitted cell-killing curve with a large enough effect in the repeat runs, not every such curve was filed as active; further: on the % scale 0 is the no-effect control and ±100 the full control effect; nearly all actives have a fitted effect of over 50% in size). Summed up: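 Compound effects on cell number were measured as CellTiter-Glo luminescence in HEK 293T cells expressing FXR-UAS-bla, after 16 h at 37 C with 50 uM CDCA (final).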
Test [7] has as its target Vitamin D3 receptor (Homo sapiens) (UniProt P11473). Nature of the test: qHTS assay to identify small molecule agonists of the vitamin D receptor (VDR) signaling pathway (AID 743222; calls by dose curve; further: on the % scale 0 is the no-effect control and ±100 the full control effect). Summed up: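 Cells carrying a VDR-driven beta-lactamase reporter are seeded at 2,000 per well and rested 4 h. Compounds in DMSO are added for 16 h at 37C, and FRET substrate fluorescence is measured after 2 h at room temperature.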

The target is the same in test [8]. The experiment in a line: qHTS assay to identify small molecule antagonists of the vitamin D receptor (VDR) signaling pathway (AID 743223; active means well fitted inhibition curve with a large enough effect in the signal ratio in the repeat runs, not every such curve was filed as active; the % refers to the signal ratio; further: on the % scale 0 is the no-effect control and ±100 the full control effect). The method, boiled down: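 Beta-lactamase activity in VDR-bla cells is measured by FRET substrate fluorescence (2 h, room temperature) after cells spend 16 h at 37C with test compound and 3 nM final 1alpha,25-dihydroxyvitamin D3.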

Test [9] in a line: qHTS assay to identify small molecule agonists of the vitamin D receptor (VDR) signaling pathway - cell viability counter screen (AID 743224). Further: series mostly up to about 63 µM; on the % scale 0 is the no-effect control and ±100 the full control effect; nearly all actives have a fitted effect of over 50% in size. The method, boiled down: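 Cells: VDR-bla, 2,000/well, settled 4 h. Treatment: compounds in DMSO, 16 h, 37C/5% CO2. Readout: CellTiter-Glo luminescence after 30 min RT.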
Test [10] can be described thus: qHTS assay to identify small molecule antagonists of the vitamin D receptor (VDR) signaling pathway - cell viability counter screen (AID 743225). Further: on the % scale 0 is the no-effect control and ±100 the full control effect; nearly all actives have a fitted effect of over 50% in size. Summed up:
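In this counter screen, VDR-bla HEK 293T cells receive test compound plus 3 nM final calcitriol for 16 h at 37C. Room-temperature steps of 2 h with the beta-lactamase substrate, then 30 min with CellTiter-Glo, precede the luminescence read.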

Test [11] in a line: qHTS assay to identify small molecule agonists of the NFkB signaling pathway (AID 1159509; active means well fitted curve in the direction sought with a large enough effect in the signal ratio in the repeat runs, not every such curve was filed as active; the % refers to the signal ratio). The method, boiled down:
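Beta-lactamase reporter assay run in quantitative high-throughput format on an NF-kB-responsive ME-180 line, with 5 hr compound treatment and a FRET-based blue/green fluorescence readout.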

Test [12] can be described thus: qHTS assay to identify small molecule agonists of the NFkB signaling pathway - cell viability counter screen (AID 1159515; calls by dose curve; further: nearly all actives have a fitted effect of over 55% in size; further: potency means the concentration at half of the fitted maximal effect). Summed up:
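Cells are seeded (2,000 NFkB-bla ME-180 per well), rested overnight, and dosed with DMSO-dissolved compounds for 5 hr at 37 C. Viability is then read by CellTiter-Glo luminescence after 30 min at room temperature.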

Test [13] in a line: qHTS assay to identify small molecule agonists of the endoplasmic reticulum stress response signaling pathway (AID 1159516; active means well fitted activation curve with a large enough effect in the signal ratio in the repeat runs, not every such curve was filed as active; the % refers to the signal ratio; further: on the % scale 0 is the no-effect control and ±100 the full control effect). The method, boiled down:
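Cells are seeded at 1,500 per well and incubated overnight. Compounds in DMSO are added for 5 hr at 37 C, then beta-lactamase FRET substrate for 2 hr at room temperature, and fluorescence at 460 and 530 nm is measured.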

Test [14] is described as follows: qHTS assay to identify small molecule antagonists of the retinoid-related orphan receptor gamma (ROR-gamma) signaling pathway - cell viability counter screen (AID 1159520). Further: nearly all actives have a fitted effect of over 50% in size. Further: potency means the concentration at half of the fitted maximal effect. Summed up:
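Cytotoxicity was read from cellular ATP (CellTiter-Glo luminescence) after 16 hr at 37 C with 1 uM doxycycline induction. The inducer was added 2 hr after compound transfer to Tet-on ROR gamma CHO cells.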

Test [15] can be described thus: qHTS assay to identify small molecule agonists of the AP-1 signaling pathway - cell viability counter screen (AID 1159525; calls by dose curve; further: nearly all actives have a fitted effect of over 55% in size; further: potency means the concentration at half of the fitted maximal effect). Summed up:
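Intracellular ATP by Cell Titer Glo luminescence (30 min, RT) in the same ME-180 AP-1-bla wells after the 5 h compound exposure at 37 °C. Normalised to tetra n-octyl ammonium bromide and DMSO controls.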

Test [16] is described as follows: qHTS assay to identify small molecule agonists of the AP-1 signaling pathway (AID 1159526; calls by dose curve; further: on the % scale 0 is the no-effect control and ±100 the full control effect).
Test [17] addresses Bile acid receptor (Homo sapiens) (UniProt Q96RI1). Nature of the test: qHTS assay to identify small molecule antagonists of the farnesoid-X-receptor (FXR) signaling pathway (AID 743217; active means well fitted inhibition curve with a large enough effect in the signal ratio in the repeat runs, not every such curve was filed as active; the % refers to the signal ratio; further: on the % scale 0 is the no-effect control and ±100 the full control effect). Summed up:
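Cells carrying a UAS-driven beta-lactamase reporter (GeneBLAzer FXR-UAS-bla HEK 293T) were plated and rested 5 h at 37 °C. Compounds in DMSO were added alongside chenodeoxycholic acid agonist at 50 uM final and left 16 h at 37 °C before FRET substrate readout.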

The target is the same in test [18]. Nature of the test: qHTS assay to identify small molecule agonists of the farnesoid-X-receptor (FXR) signaling pathway (AID 743220; active means well fitted activation curve with a large enough effect in the signal ratio in the repeat runs, not every such curve was filed as active; the % refers to the signal ratio; further: on the % scale 0 is the no-effect control and ±100 the full control effect). The method, boiled down:
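FXR-UAS-bla HEK 293T cells carrying a UAS-driven beta-lactamase reporter were plated for 5 h at 37C/5% CO2, then exposed to DMSO-dissolved Tox21 10K compounds for 16 h at 37C. A LiveBLAzer B/G FRET substrate was loaded for 2 h at room temperature before fluorescence reading.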

Test [19] has as its target Nuclear receptor ROR-gamma (Homo sapiens) (UniProt P51449). The experiment in a line: qHTS assay to identify small molecule antagonists of the retinoid-related orphan receptor gamma (ROR-gamma) signaling pathway (AID 1159521; further: nearly all actives have a fitted effect of over 50% in size; further: potency means the concentration at half of the fitted maximal effect). The method, boiled down: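 Screening format: cell-based luciferase reporter in CHO cells with doxycycline-inducible RORγ. Compound pre-exposure lasts 2 h, doxycycline is 1 uM final, induction runs 16 h at 37 C, and ONE-Glo luminescence is read.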

Molecules are shown by their SMILES. Inconclusive results are not listed. A number with no mark means an inactive call. Activity calls are given as the source filed them. Unless noted, the call rests on the fitted dose curve; in most records, active means well fitted curve in the direction sought with a large enough effect in the repeat runs; inconclusive means weak or mixed curves; inactive means no such curve, though single readings can be large; an effect the other way counts as inactive or inconclusive.

Bile acid receptor (Homo sapiens), sequence (Q96RI1 whole entry, looked up): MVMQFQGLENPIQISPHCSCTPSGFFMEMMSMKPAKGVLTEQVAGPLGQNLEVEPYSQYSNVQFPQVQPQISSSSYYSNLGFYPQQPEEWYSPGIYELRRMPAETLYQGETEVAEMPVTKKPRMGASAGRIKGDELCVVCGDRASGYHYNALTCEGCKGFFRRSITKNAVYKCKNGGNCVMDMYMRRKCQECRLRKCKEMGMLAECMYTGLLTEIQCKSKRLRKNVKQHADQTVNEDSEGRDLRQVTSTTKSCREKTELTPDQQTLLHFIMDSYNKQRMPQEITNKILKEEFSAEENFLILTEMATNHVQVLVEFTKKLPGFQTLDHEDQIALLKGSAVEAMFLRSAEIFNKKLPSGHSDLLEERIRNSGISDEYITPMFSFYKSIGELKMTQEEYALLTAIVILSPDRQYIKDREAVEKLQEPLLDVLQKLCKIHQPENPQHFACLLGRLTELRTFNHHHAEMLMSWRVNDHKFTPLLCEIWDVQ
Peroxisome proliferator-activated receptor delta (Homo sapiens), sequence (Q03181 whole entry, looked up): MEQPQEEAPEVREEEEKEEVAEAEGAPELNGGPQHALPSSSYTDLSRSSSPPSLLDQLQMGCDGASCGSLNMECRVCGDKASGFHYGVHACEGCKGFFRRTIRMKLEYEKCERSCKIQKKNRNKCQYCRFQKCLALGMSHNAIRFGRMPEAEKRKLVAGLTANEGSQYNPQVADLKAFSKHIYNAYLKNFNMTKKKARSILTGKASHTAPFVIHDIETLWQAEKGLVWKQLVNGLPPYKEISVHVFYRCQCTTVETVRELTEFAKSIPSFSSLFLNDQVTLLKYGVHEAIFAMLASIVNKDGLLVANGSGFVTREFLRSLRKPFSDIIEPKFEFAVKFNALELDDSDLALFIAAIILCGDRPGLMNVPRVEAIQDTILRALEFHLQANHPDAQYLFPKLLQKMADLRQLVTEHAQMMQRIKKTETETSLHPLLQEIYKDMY
Vitamin D3 receptor (Homo sapiens), sequence (P11473 whole entry, looked up): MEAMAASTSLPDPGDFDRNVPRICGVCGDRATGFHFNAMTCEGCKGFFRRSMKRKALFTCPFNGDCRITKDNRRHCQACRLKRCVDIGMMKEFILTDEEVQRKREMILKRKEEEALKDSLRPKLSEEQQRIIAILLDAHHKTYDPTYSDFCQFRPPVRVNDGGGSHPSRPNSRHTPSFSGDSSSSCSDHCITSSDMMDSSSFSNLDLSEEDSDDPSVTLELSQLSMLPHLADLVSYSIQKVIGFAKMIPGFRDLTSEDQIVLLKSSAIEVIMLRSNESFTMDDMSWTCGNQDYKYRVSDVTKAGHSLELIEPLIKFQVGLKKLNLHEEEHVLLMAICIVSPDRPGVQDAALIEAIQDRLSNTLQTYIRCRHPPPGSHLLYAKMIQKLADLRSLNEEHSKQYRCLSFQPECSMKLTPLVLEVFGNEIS

As for `C[C@@H]1C[C@H]2[C@@H]3CCC4=CC(=O)C=C[C@]4(C)[C@@]3(F)[C@@H](O)C[C@]2(C)[C@@]1(O)C(=O)COP(=O)(O)O`, the Potency result in test [1], in test [3], in [4], in [5], in [6] and in test [9] was “inactive” throughout. The Potency entry in [10], in test [12], in [13], in test [14] and in test [15] was “inactive” in each case. Also, the outcome in test [2], in test [7], in test [8], in [11] and in [16] was inactive.

For the compound `CC(C)(C)C(O)/C=C/c1ccc2c(c1)OCO2` (stereo not given), the Potency result in test [1], in test [3], in test [4], in test [5], in [18] and in [6] was “inactive” each time. Further, the Potency result in test [9], in [10], in test [12], in [13], in [14] and in test [19] was “inactive” in each case. Moreover, the Potency entry in test [15] is “inactive”. Moreover, the compound was called inactive in [2], in [17], in [7], in [8] and in test [11].

As to `C=C(C)c1ccccc1`, the Potency result in test [1], in [3], in test [4], in [5], in [6] and in test [9] was “inactive” in each case. Moreover, the Potency result in test [10], in test [12], in [13], in [14] and in test [15] was “inactive” in each case. The outcome in [2], in test [17], in [7], in test [8], in test [11] and in test [16] was inactive.

Turning to `[Cl][Nd]([Cl])[Cl]`, the call in test [2], in test [7], in [11] and in [16] was inactive. Moreover, the Potency result in test [3], in test [5], in test [6], in test [9], in test [10] and in [12] was “inactive” each time. The Potency result in test [13], in test [14], in [19] and in test [15] was “inactive” in each case.

As to `CC(C)COC(=O)c1ccc(O)cc1`, the Potency result in [1], in test [3], in test [4], in test [5], in test [6] and in [9] was “inactive” throughout. Further, the Potency result in [10], in test [12], in test [13], in [14], in [19] and in test [15] was “inactive” each time. Moreover, the compound was classed as inactive in [2], in test [17], in [7], in test [8] and in [11].

For the compound `CC(C)C(=O)OCCOc1ccccc1`, the Potency entry in [1], in test [4], in test [6], in test [9], in test [10] and in test [12] was “inactive” each time. In addition, the Potency result in [13], in test [14] and in [15] was “inactive” throughout. For the same compound, the call in [2], in [7], in test [8], in [11] and in [16] was inactive.

Turning to `O=C(O)CCS`, the Potency entry in test [1], in test [3], in [4], in test [5], in test [6] and in test [9] was “inactive” each time. For the same compound, the Potency entry in test [10], in [12], in test [13], in [14] and in [15] was “inactive” each time. For the same compound, the result in [2], in test [17], in test [8], in test [11] and in test [16] was inactive.

Regarding `CCC(Cl)CC(Cl)C(Cl)C(Cl)C(Cl)C(C)Cl` (stereo not given), the activity change, negative = cytotoxicity in [1] is -18.5% [at 13.2 µM]; in test [6] it was -0.0192% [at 13.2 µM]; in test [9], -2.44% [at 13.2 µM]. In addition, the activation is -9.79% [at 13.2 µM] in test [2], -0.489% [at 15.1 µM] in test [11], -4.87% [at 15.1 µM] in test [13] and 9.95% [at 15.8 µM] in test [16]. In addition, the viability change, negative = cytotoxic was 6.69% [at 15.1 µM] in [10] and -14.2% [at 15.8 µM] in [15]. Also, the activity, negative = cytotoxic in test [12] is 0.94% [at 15.1 µM]. The activity, negative = cytotoxicity in test [14] was 0.516% [at 19 µM].

For `CCN(CC)c1ccc(C(=C2C=CC(=[N+](CC)CC)C=C2)c2ccc(S(=O)(=O)O)cc2S(=O)(=O)[O-])cc1`, the compound was classed as inactive in test [2], in [8] and in test [11]. Besides, the Potency in test [3] was 27.5 µM (active); in [12] it was 43.6 µM (active); in test [14], 8.63 µM (active); in test [19], 12.2 µM (active); in [15] it was 19.5 µM (active). The Potency result in test [4], in test [6], in test [10] and in test [13] was “inactive” throughout.

(Values after PubChem BioAssay (Tox21).)
